Among all 420,000 compounds or so, about 64,000 (15%) were called active. Another 27% or so got no clear call; they are omitted. Calls come from the whole dose curve; as a rule, active = well fitted inhibition curve with a large enough effect; inconclusive = small, poorly fitted or top-dose-only effect; inactive = flat fitted curve, though single readings scatter. These entries were drawn from the full list. Entries that show only a call come without a potency.
Potency is the fitted concentration of half-maximal effect.

The nature of the test: qHTS for Inhibitors of human tyrosyl-DNA phosphodiesterase 1 (TDP1): qHTS in cells in absence of CPT. Note: nearly all actives have a fitted effect of over 55% in size. The following applies: DT40 Tdp1-/- hTDP1 cells, no CPT, ATP luminescence, 48 h; activity change, negative = growth inhibition: at 46.2 µM (top of the series). An outline of the steps: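 Cells were dispensed at 400 per well, compounds added by pin tool, plates incubated ≥48 hr at 37 °C, then CellTiter-Glo added for 30 min at room temperature before luminescence reading. Line: DT40 Tdp1-/- complemented with hTDP1; camptothecin omitted.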
(In qHTS, concentration-response curves come from the screen itself.)
In the case of `CCC1CCCCN1CCCNC(=O)C1CCC(Cn2c(=O)[nH]c3ccccc3c2=O)CC1` (stereo not given), the Potency entry is “inactive”.

For `COc1ccc(-n2c(SCC(=O)Nc3sc4c(c3C#N)CCCC4)nnc2-c2ccc(O)cc2)cc1`, the Potency entry was “inactive”.

Consider `COCCNC(=O)CN(Cc1ccco1)C(=O)CCC(=O)Nc1nccs1`, for which the Potency result was “inactive”.

For the molecule `O=C(O)C1CCCN1C1=NS(=O)(=O)c2ccccc21` (stereo not given), the Potency entry is “inactive”.

`CCOc1ccc(Cn2c(SCCCCC#N)nc3c2c(=O)n(C)c(=O)n3C)cc1OCC`: the Potency result was “inactive”.

On to `O=S1(=O)CC(NCc2ccccc2)C(Nc2ccc(Cl)cc2)C1` (stereo not given), for which the Potency entry is “inactive”.

For the molecule `COC(=O)C(CC(=O)Nc1cc(C)ccc1C)Nc1ccccc1OC` (stereo not given), the Potency entry was “inactive”.

For the molecule `Cc1ccc2c(c1)N(CC(=O)NCCCN1CCCCC1)C(=O)c1cccnc1O2`, the Potency entry was “inactive”.

As for `O=C(O)Cc1ccc(NC(=O)C2CCCCC2C(=O)O)cc1` (stereo not given), the Potency result is “inactive”.

In the case of `COCOc1cccc(CN2CCC(C)(Oc3ccc(SC)cc3)C2)c1` (stereo not given), the Potency is 10.3 µM (active).

In the case of `COc1cccc(NC(=O)c2csnn2)c1`, the Potency entry was “inactive”.

For `Cc1[nH]c2ccccc2c1C(=O)C(=O)N(C)c1ccccc1`, the Potency entry is “inactive”.

As to `Cc1ccc2nc(-c3ccncc3)cc(C(=O)Nc3ccc4c(c3)OCCO4)c2c1`, the Potency is 10.3 µM (active).

Turning to `CN1CCN(C(=O)c2cnn(-c3ccccc3)c2NC(=O)c2ccc([N+](=O)[O-])cc2)CC1`, the Potency result is “inactive”.

Consider `CCCOc1cccc(C(=O)Nc2cccc(NC(=O)c3ccc(C(C)(C)C)cc3)c2)c1`, for which the Potency was 29.1 µM (active).

On to `COc1ccc(C2c3c(oc4ccccc4c3=O)C(=O)N2Cc2ccc3c(c2)OCO3)cc1` (stereo not given), for which the Potency result is “inactive”.

For the molecule `O=S(=O)(NCCNS(=O)(=O)c1ccccc1)c1ccccc1`, the Potency entry is “inactive”.

Regarding `Cc1c(Cl)cccc1NC(=O)C1CCCN(c2ncnc3onc(C)c23)C1` (stereo not given), the Potency is 6.51 µM (active).

For `Cn1cnc2c1c(=O)n(Cc1ccccc1C#N)c(=O)n2C`, the Potency result is “inactive”.

On to `Cc1c(Br)c([N+](=O)[O-])nn1C(C)C(=O)Nc1nccs1` (stereo not given), for which the Potency result was “inactive”.

Regarding `CCOCCOCCC(C(=O)O)P(=O)(c1ccccc1)c1ccccc1` (stereo not given), the Potency result was “inactive”.

For the molecule `O=C(NCCN1CCOCC1)[C@H](Cc1ccccc1)N1C(=O)c2ccccc2C1=O`, the Potency entry was “inactive”.

For the molecule `CC(C)C1C2=C(CC(C)(C)CC2=O)ON1c1ccccc1` (stereo not given), the Potency is 11.2 µM (active).

Take `COc1ccc(N/C=C(\C2OC(=O)c3ccccc32)[N+](=O)[O-])cc1` (stereo not given): the Potency was 23.1 µM (active).

Regarding `CCCCC(=O)OC1=CN(Cc2ccccc2)S(=O)(=O)c2ccccc21`, the Potency entry is “inactive”.

Take `Cn1c(=NC(=O)C2CC2)sc2cc(F)cc(F)c21`: the Potency entry was “inactive”.

As to `C=CCOC(=O)C1=C[C@@H](c2ccc3c(c2)OCO3)C[C@@H](OCCCCO)O1`, the Potency result is “inactive”.

Take `CCN1C(=O)[C@@H]2[C@@H](c3ccc(-c4ccccc4)cc3)N3CCCC[C@@]3(C(=O)OC)[C@@H]2C1=O`: the Potency was 16.4 µM (active).

As to `Cc1ccc(O)c(NC(=O)COc2cc(C)ccc2C)c1`, the Potency entry was “inactive”.

As for `CC1CCCN(CC(O)COCc2ccccc2)C1` (stereo not given), the Potency result was “inactive”.

Consider `CCn1c(CN2C(=O)CSc3ccccc32)n[nH]c1=S`, for which the Potency entry was “inactive”.

Consider `Cc1cc(N2C(=O)c3ccc(C(=O)NCc4ccccc4)cc3C2=O)no1`, for which the Potency entry is “inactive”.

Turning to `Cc1cccc(COc2ccccc2/C=N/Nc2ccc([N+](=O)[O-])cc2)c1`, the Potency is 20.6 µM (active).

In the case of `Cc1ccc(S(=O)(=O)N2CC(C)N(S(C)(=O)=O)C2)cc1` (stereo not given), the Potency result was “inactive”.

With `N#CCc1ccc(NC(=O)c2ccccc2C(=O)Nc2ccc(CC#N)cc2)cc1`, the Potency entry is “inactive”.

Take `CC12C(=O)N(n3cnnc3)C(=O)C1C1C=CC2C1` (stereo not given): the Potency result is “inactive”.

For `O=C(Nc1cnccn1)c1cccnc1`, the Potency entry is “inactive”.

For `CCc1ccc(NC(=O)CS(=O)CC(=O)N2CCN(c3ccccc3F)CC2)cc1` (stereo not given), the Potency entry is “inactive”.

Regarding `O=C(OCc1cn([C@@H]2C[C@H](c3ccc(Cl)cc3)N(Cc3cccs3)C[C@H]2O)nn1)c1ccccc1`, the Potency result is “inactive”.

For `COc1ccc(NC(=O)C2=NNC(=O)CC2)cc1S(=O)(=O)N1CCCCC1`, the Potency entry was “inactive”.

Consider `CCCCN(C)CCNC(=O)C1CCCN(S(=O)(=O)c2cccc3nsnc23)C1` (stereo not given), for which the Potency result is “inactive”.

For the molecule `COc1ccc(-c2c(C)c3ccc(O)c(CN4CCN(C)CC4)c3oc2=O)cc1OC`, the Potency result was “inactive”.

Regarding `Cc1nnc(NCCO)c2ccccc12`, the Potency result was “inactive”.

Take `COCCn1cnc2c1c(=O)n(CC(=O)NN)c(=O)n2Cc1ccccc1`: the Potency entry is “inactive”.

For `COC(=O)c1cc(CNC(=O)CC(C)c2ccccc2)ccc1OC` (stereo not given), the Potency entry is “inactive”.

In the case of `CCOC(=O)c1ccc(NC(=O)CSc2nnc(COc3ccccc3OC)n2C)cc1`, the Potency result is “inactive”.

Regarding `Cc1ccc(NC(=O)CN(C)C(=O)c2ccc(Br)o2)cc1`, the Potency result is “inactive”.

On to `CC(Oc1ccccc1)C(=O)Nc1c2c(nn1-c1ccccc1)CS(=O)C2` (stereo not given), for which the Potency entry was “inactive”.

As to `Cc1ccc(/C=N/NC(=O)CNC(=O)COc2ccccc2)o1`, the Potency entry is “inactive”.

On to `CC(C)=C(NC(=O)c1ccco1)C(=O)NCCc1nc2ccccc2[nH]1`, for which the Potency entry was “inactive”.

For the molecule `COc1ccc(CNC(=O)c2ccc(NC(=O)N3CC4CCCN4c4ccccc43)cc2)cc1` (stereo not given), the Potency is 20.6 µM (active).

Consider `COCCCNC(=O)C1CCC(CNS(=O)(=O)c2ccc(OC)cc2)CC1` (stereo not given), for which the Potency result is “inactive”.

Regarding `COc1ccc(/C=C2\CCc3ccccc3C2=O)c(OC)c1OC`, the Potency is 20.6 µM (active).

As to `CC(=O)c1ccc(NC(=O)CSc2nnc(NC(=O)Nc3ccccc3)s2)cc1`, the Potency result was “inactive”.

`CC(Sc1nncn1C)C(=O)Nc1cc(C(F)(F)F)ccc1N1CCOCC1` (stereo not given): the Potency entry was “inactive”.

Take `Cn1cc(C2OC(=O)c3ccccc32)c2ccccc21` (stereo not given): the Potency entry is “inactive”.

In the case of `CC(C)CC1(C(=O)NCc2ccccn2)C=CCN1C(=O)c1ccccc1` (stereo not given), the Potency entry is “inactive”.

As to `CCOc1ccc(CNC(=O)c2cc(=O)[nH]c3ccc(S(=O)(=O)N4CCCCC4)cc23)cc1`, the Potency result is “inactive”.

With `CC(C)c1ccc(NC(=O)c2cc(S(=O)(=O)N3CCc4ccccc4C3)ccc2F)cc1`, the Potency result is “inactive”.

For the molecule `COc1ccccc1NC(=O)/C=C/C(N)=O`, the Potency is 2.91 µM (active).

Take `O=C(CN1CCN(c2ccccc2F)CC1)c1ccc2c(c1)OCO2`: the Potency result was “inactive”.

Consider `CCc1ccc(-c2nn(-c3ccccc3)cc2CSC(=N)N)cc1`, for which the Potency was 23.1 µM (active).

Regarding `O=C(c1cccc(C(=O)N2CCc3ccccc32)n1)N1CCc2ccccc21`, the Potency entry is “inactive”.

As for `CO/N=C(\C(=O)N[C@@H]1C(=O)N2C(C(=O)O)=C(COC(C)=O)CS[C@H]12)c1csc(N)n1` (stereo in doubt), the Potency entry was “inactive”.

Take `CC(=O)N(CC(O)CO)c1c(I)c(C(=O)NCC(O)CO)c(I)c(C(=O)NCC(O)CO)c1I` (stereo not given): the Potency entry is “inactive”.

Source of the values: PubChem BioAssay AID686978 (National Center for Advancing Translational Sciences (NCATS), 2013).
